FLuc modulator: firefly luciferase modulation, counter-screen for miR-21 project; P08659; purified FLuc, Km substrates, luminescence inhibition; Potency, µM (doses to about 57.5 µM), for inactives: at the highest dose activity change, negative = inhibition, usual class: inhibitors; hit rate 6.9% among 360,000;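 also: plate controls were vehicle for no effect and reference inhibitor for full effect; nearly all actives have a fitted effect of over 55% in size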
Target sequence (P08659 whole entry, looked up): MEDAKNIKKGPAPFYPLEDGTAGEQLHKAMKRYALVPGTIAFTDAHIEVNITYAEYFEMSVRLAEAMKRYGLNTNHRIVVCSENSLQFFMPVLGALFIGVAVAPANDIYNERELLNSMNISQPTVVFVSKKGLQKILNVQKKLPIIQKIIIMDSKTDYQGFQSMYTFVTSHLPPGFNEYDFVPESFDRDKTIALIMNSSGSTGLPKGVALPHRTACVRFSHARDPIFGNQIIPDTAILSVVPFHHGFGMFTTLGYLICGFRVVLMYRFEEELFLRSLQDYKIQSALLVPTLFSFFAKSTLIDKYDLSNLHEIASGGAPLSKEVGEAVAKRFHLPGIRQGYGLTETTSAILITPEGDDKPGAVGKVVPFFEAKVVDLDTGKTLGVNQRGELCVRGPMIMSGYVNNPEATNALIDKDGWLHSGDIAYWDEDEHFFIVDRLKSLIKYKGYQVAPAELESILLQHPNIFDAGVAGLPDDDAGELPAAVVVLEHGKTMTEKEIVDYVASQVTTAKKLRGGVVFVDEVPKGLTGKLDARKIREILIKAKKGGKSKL
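Biochemical qHTS of compounds, final roughly 60 µM downward over six points, against 10 nM purified firefly luciferase using Km concentrations of substrates (10 uM D-luciferin, 10 uM ATP) in Tris acetate pH 7.5 buffer; luminescence output.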
SMN2 splice enh: increases expression of the SMN2 splice variant; HEK293 SMN2-luciferase splicing reporter, luminescence, 30-36 h; AID 1458; hit rate 2.8% among 210,000; Potency, µM (highest dose often 46.1 µM), for inactives: at the highest dose activity change, positive = activation, hits mostly activators; also: % of control where 0% means no effect; nearly all actives have a fitted effect of over 55% in size
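qHTS luciferase splicing reporter: luminescence rises when SMN2 exon 7 is included in transfected HEK293 cells. Compound exposure lasted 30-36 h at 37C, with 4.5 mM final sodium butyrate as control, followed by a ONE-Glo read.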
Luc counter: blocks Kinase-Glo luciferase, a counter-screen artifact; Q27757; Kinase-Glo luciferase, ATP luminescence, 8 min; Potency, µM (titrated, usually from 38.3 µM), without a hit: at the highest dose activity change, negative = inhibition, hits mostly inhibitors; hit rate 0.28% among 200,000; also: % is scaled to controls: 0 for no effect and ±100 for the full control effect; nearly all actives have a fitted effect of over 60% in size
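Recombinant Kinase-Glo luciferase, 10 uM ATP (linear range), luciferin; imidazole pH 7.2 / KCl / MgCl2 / Tween / BSA buffer; 8 min RT; luminescence.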
NPC1 promoter act: NPC1 promoter activation. Potency, µM (titrated, usually from 9.22 µM), without a hit: at the top dose activation, usual class: activators. Huh7 NPC1 promoter luciferase reporter, 24 h. AID 485313. hit rate 2.4% among 320,000; also: % of control where 0% means no effect; nearly all actives have a fitted effect of over 60% in size
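In 1536-well qHTS, Huh7 cells harboring an NPC1 promoter–luciferase construct received compound for 24 h; activation was quantified by luminescence following luciferase reagent addition.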
ELG1 genotox: genotoxicity induction in ELG1-luciferase HEK293T cells; HEK293T ELG1-luciferase reporter, luminescence, 16 h; hit rate 1.3% among 330,000; Potency, µM (series often up to 46 µM), inactives show at the top dose activity change, positive = activation, hits mostly activators; also: % of control where 0% means no effect; nearly all actives have a fitted effect of over 60% in size
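Reporter readout depends on ELG1 protein level, which increases with genetic stress. After 16 hr compound exposure at 37 °C, luciferase activity was quantified using ONE-Glo.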
Rab9 prom act: activates the Rab9 promoter; Huh7 Rab9 promoter-luciferase reporter, luminescence, 24 h; Potency, µM (highest dose often 9.22 µM), for inactives: at the top dose activation, negative = inhibition, most hits filed as activators; hit rate 2.8% among 320,000; also: % of control where 0% means no effect; nearly all actives have a fitted effect of over 60% in size
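Luciferase signal after 10 min detection reagent at ambient indicates Rab9 promoter upregulation; stably transfected Huh7 cells were treated 24 h with compound in DMSO at 37 °C, 5% CO2.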
The depositor's hits bear a star; ? = inconclusive; . = not tested or not shown; [ ] = remark or other dose. In the library only some 7.3% were active in any assay of this set; here they are far more common. Calls follow the shape of the dose curve; as a rule, active = well fitted curve in the direction sought with a large enough effect; inconclusive = small, poorly fitted or top-dose-only effect, or another doubt; inactive = no such curve, though single readings can be large; an effect the other way counts as inactive or inconclusive. Potency is read from the fitted curve at half-maximal effect.

SMILES	FLuc modulator	SMN2 splice enh	Luc counter	NPC1 promoter act	ELG1 genotox	Rab9 prom act
O=C(CCNS(=O)(=O)c1ccc2c(c1)CCN2C(=O)C1CC1)Nc1ccc(OC(F)(F)F)cc1	3%	.	.	.	.	.
CCOc1ccc(NC(=O)CN2C(C(=O)OC)=C(c3ccccc3)c3cc(Cl)ccc3S2(=O)=O)cc1	0%	-4%	.	.	.	.
Cc1ccc(NC(=O)CNC(=O)Cc2cccc3ccccc23)nc1	-5%	.	.	1%	-4%	0%
c1ccc(Nc2ccccc2Nc2ccccn2)nc1	-2%	-10%	2%	2%	0%	1%
CC(=O)Nc1sc(N/N=C\c2ccccc2Cl)nc1-c1cccs1	-18%	-20%	0%	4%	?	13%
COc1ccc(OCC(=O)Nc2ccc3c(c2)CCC3)cc1	.	.	.	-6%	-1%	16%
COc1ccc2c(c1)OCc1c-2oc2cc(OC)ccc12	.	13µM*	-2%	.	.	.
O=C(CSc1nc2c([nH]c3ccccc32)c(=O)n1-c1ccc(F)cc1)N1CCCCCC1	-2%	.	.	.	.	.
O=C(Nc1cccc2ccccc12)C(=O)C1C(=O)Nc2ccccc21 (centres undefined)	?	.	.	?	-4%	-4%
CC1=NN(Cc2ccccc2)C(=O)/C1=C\c1ccc(N(C)C)cc1	11µM*	7%	-8%	1%	7%	-1%
O=C(Nc1ccccc1C(=O)O)c1cccc(S(=O)(=O)N2CCCC2)c1	12µM*	6%	.	.	.	.
CCc1cccc(C)c1NC(=O)Cn1cc2c(n1)CCCC2	-1%	-18%	.	.	.	.
CC(C)(C)OC(=O)C1=NOC2(C=CC(=O)C=C2)C1	.	14%	0%	.	.	.
Cc1ccc(-c2noc(-c3ccoc3C)n2)cc1	3µM*	?	-19%	?	15µM*	-6%
CCc1ccc(OCC(=O)NNC(=S)NC(=O)C2CCCCC2)c(Br)c1	2%	.	.	-4%	14%	26%
COC(=O)c1cc(-c2ccc(OC)c(OC)c2)n[nH]1	-16%	-16%	-2%	-2%	17%	14%
NC(N)=N/N=C\c1ccc(O)c(C(=O)O)c1	.	3%[9.22 µM]	-3%[7.66 µM]	.	.	.
COCCNC(=O)c1ccc(NS(=O)(=O)c2ccc3[nH]c(=O)[nH]c3c2)cc1	2%	.	.	-1%	0%	7%
O=C1CC(/C=C/c2ccc(Cl)cc2)=Nc2ccccc2N1	4.3µM*	.	-10%	2.2µM*	?	1.3µM*
CCC(=O)Oc1ccc(C(=O)Nc2cccc(NC(=O)c3ccco3)c2)cc1	?	.	.	0%	-9%	-2%
COc1cccc(C(=O)COc2ccc3c(C)c(Cc4ccccc4)c(=O)oc3c2)c1	0%	-59%	1%	-3%	-2%	-11%
O=C(Cn1c(=O)n(-c2ccc(F)cc2)c(=O)c2sc3ccccc3c21)NC1CCCCC1	1%	-4%	.	.	.	.
Cc1ccc2nc(-c3ccc(-c4ccccn4)s3)cn2c1	0.19µM*	.	.	0.45µM*	1.6µM*	0.4µM*
Cc1ccc(-c2nc3n(n2)C(c2ccccc2Cl)C=C(c2ccc(Cl)cc2)N3)cc1 (centres undefined)	-4%	-5%	.	.	.	.
CCOCCc1nnc(NC(=O)c2cc(OC)c(OC)c(OC)c2)s1	0%	16µM*	0%	-1%	3%	2%
SMILES	FLuc modulator	SMN2 splice enh	Luc counter	NPC1 promoter act	ELG1 genotox	Rab9 prom act
Cn1cccc1/C=C1\SC(=S)N(Nc2ccccc2)C1=O	?	.	.	12%	9%	17%
O=C(Nc1ccc2c(c1)OCCO2)c1cnc2n(c1=O)CCS2	9.5µM*	20µM*	-3%	2.5µM*	9.2µM*	2µM*
COc1ccc(-n2ncc(Cl)c(Cl)c2=O)cc1	-10%	-84%	0%	-42%	-22%	-51%
O=C(N/N=C/c1c[nH]c2ccccc12)c1cc(-c2ccc3ccccc3c2)n[nH]1	9.5µM*	-28%	6%	-11%	-12%	-4%
CCOC(=O)C(=Cc1ccc(-c2ccsc2C(=O)OC)o1)C(=O)OCC	19µM*	-11%	-2%	-3%	-11%	3%
Cc1ccc(-c2cc(-c3ccccc3C)[nH]n2)c(O)c1	11µM*	-41%	-5%	4µM*	?	3.5µM*
Cc1ccc(-n2ncc(C(=O)N3CCCCC3)c2C2CCN(C(=O)OC(C)(C)C)CC2)c(C)c1	5%	.	.	.	.	.
CCOc1cccc2sc(N3CCN(C(=O)c4ccc5c(c4)CCCC5)CC3)nc12	-19%	.	.	.	.	.
Cc1ccc(/C=C/C(=O)NCc2cccs2)o1	?	13%	2%	8%	6%	16%
CCN1C(=O)c2cccc3c(NC(=O)c4ccc(OC)c(OC)c4)ccc1c23	4%	.	4%	-3%	15µM*	-4%
COc1ccc2[nH]cc(/C=C/C(=O)c3ccccc3)c2c1	3.4µM*	.	.	3.2µM*	?	1.6µM*
Clc1ncccc1-c1nnn(-c2ccccc2)n1	2.4µM*	.	.	1.1µM*	6.5µM*	1.4µM*
c1ccc(-n2cnc3cc(NCc4ccccn4)ccc32)cc1	15µM*	.	4%	?	?	?
COCCCNC(=S)N/N=C/c1ccc(O)cc1O	?	.	.	2%	1%	-6%
Cc1noc(NS(=O)(=O)c2ccc(NC(=O)c3ccc(Br)cc3)cc2)c1C	21µM*	-1%	.	.	.	.
Cc1ccc(CNC(=O)c2cc(Sc3ccc(F)cc3F)nc3ccccc23)cc1	0%	.	.	.	.	.
CN(C)c1ccc(NC(=O)C(=O)C2C(=O)Nc3ccccc32)cc1 (centres undefined)	11µM*	.	.	24%	?	21%
CCCCc1ccc(NC(=S)N2CCCC(C)C2)cc1 (centres undefined)	13µM*	14%	2%	8%	11%	16%
Cc1ccc(C)c(OCC(=O)O/N=C(\N)c2ccccn2)c1	17µM*	?	-6%	3.2µM*	?	?
C[C@@H](C(=O)Nc1ccc2c(c1)OCCO2)n1c(=O)[nH]c2ccccc2c1=O	15µM*	.	.	3%	?	18%
C/C(=N\NC(=O)c1cccc(N/N=C(\C)c2cc(O)ccc2O)c1)c1cc(O)ccc1O	12µM*	-56%	-2%	-18%	-15%	-35%
CCOc1cccc(C2/C(=C(/O)c3ccc4c(c3)CC(C)O4)C(=O)C(=O)N2CCN2CCOCC2)c1 (centres undefined)	1%	.	.	-2%	1%	-4%
CC(C)OCCCn1c(=O)c2ccccc2n2c(-c3ccccc3)nnc12	4%	.	.	.	.	.
O=C(COc1ccccc1Cl)Nc1nc2c(s1)CCCC2	21µM*	.	.	.	.	.

From PubChem
